Shown are actives, neighbours in structure and some others; about 27% of the full set was active somewhere.
CYP2C19 activ – cytochrome P450 2C19 (human) activation; P33261; recombinant CYP2C19, luciferin-H EGE luminescence; active compounds read high; 0 = fully inhibited enzyme, 1 = untreated enzyme; activation factor at 5 µM; 96,000 tested, under 10 active; AID 1025;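 active means activation factor of at least 2 at 5 µM in the primary screen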
Target sequence (P33261 whole entry, looked up): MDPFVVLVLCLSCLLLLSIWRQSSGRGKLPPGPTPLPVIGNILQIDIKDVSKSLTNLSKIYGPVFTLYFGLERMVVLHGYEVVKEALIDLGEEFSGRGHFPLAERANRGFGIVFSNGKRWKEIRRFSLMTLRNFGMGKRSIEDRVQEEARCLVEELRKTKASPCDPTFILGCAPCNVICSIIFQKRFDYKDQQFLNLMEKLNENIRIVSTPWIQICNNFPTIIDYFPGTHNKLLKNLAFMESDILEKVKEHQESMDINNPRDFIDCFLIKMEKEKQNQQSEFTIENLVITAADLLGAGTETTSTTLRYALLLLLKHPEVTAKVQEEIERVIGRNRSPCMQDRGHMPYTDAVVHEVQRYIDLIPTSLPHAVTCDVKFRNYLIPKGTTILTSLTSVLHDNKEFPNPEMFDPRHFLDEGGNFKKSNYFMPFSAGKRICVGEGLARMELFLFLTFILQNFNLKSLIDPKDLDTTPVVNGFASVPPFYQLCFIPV
CYP2C9 act – increases human cytochrome P450 2C9 activity; activation factor at 5 µM; recombinant CYP2C9, luciferin-H conversion, luminescence; active compounds read high; factor 1 = untreated enzyme, 0 = blocked; 1.4% of 96,000 active;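 active means activation factor of 2 or more for CYP2C9 at a 5 µM dose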
CYP2C19 inh – human CYP2C19 inhibition. P33261. CYP2C19 Supersomes, luciferin-H EGE luminescence, 30 min. AID 778. 21% of 96,000 active. inhibition, % at 5 µM;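 active means CYP2C19 inhibition above a set limit at 5 µM in the primary screen, cut at about 50% in these data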
CYP2C9 inh – human CYP2C9 inhibition. inhibition, % at 5 µM. CYP2C9 Supersomes, luciferin-H conversion, luminescence. P11712. 20% of 96,000 active;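 active means blocking of liver enzyme CYP2C9 beyond about 50% at 5 µM, limit read from the data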
Cav32 inh – blocks human Cav3.2 T-type calcium channel. AID 449739. B-score at 10 µM. O95180. Cav3.2-expressing cells, Fluo-4 calcium fluorescence FDSS; active compounds read low. 4% of 100,000 active;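 active means single-dose well whose peak fluorescence ratio is a statistical outlier from its plate by either plate-standardised score or position-corrected B-score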
A number is an active result; - = inactive; . = not tested or not shown.

SMILES	CYP2C19 activ	CYP2C9 act	CYP2C19 inh	CYP2C9 inh	Cav32 inh
O=C(Cn1nnc(-c2cccs2)n1)N1c2ccccc2Sc2ccc(C(F)(F)F)cc21	.	.	.	.	-5.4
CS(=O)(=O)NCCCNc1ccc(Cl)cc1[N+](=O)[O-]	-	-	66	-	-
Cc1nc(SCC(=O)N2CCC(C(N)=O)CC2)n[nH]1	-	-	-	-	-
CCOc1ccc(N(C(C)C(=O)NC2CCCCCC2)S(C)(=O)=O)cc1 (centres undefined)	-	-	-	-	-
Fc1cccc(Cl)c1CSc1nnc(COc2cccc3cccnc23)o1	-	-	96	-	-
Nc1ccccc1C(=O)N(Cc1ccccc1)Cc1ccccc1	.	.	.	.	-5.8
O=C(CSCCO)Nc1ccc(C2CCCCC2)cc1	-	-	-	-	-
O=C(c1ccc2nc3ccccc3c(=O)n2c1)N1CCN(Cc2ccc3c(c2)OCO3)CC1	-	-	-	52.9	-
COc1ccc(OCc2nc(C#N)c(N3CCN(c4ccc(OC)cc4)CC3)o2)cc1	.	.	.	.	-4.5
Cc1ccc(C)c(Cc2c(C)nc3c(C(=O)NCc4ccc5c(c4)OCO5)cnn3c2C)c1	-	-	-	86.6	.
Cc1ccc(C)c(N(C)S(=O)(=O)c2cccc3nsnc23)c1	-	2.3	-	-	-
Cc1ccc(CN2C(=O)c3ccccc3C2C(=O)NCc2cccnc2)cc1 (centres undefined)	-	-	71	51	-
Cc1cc(S(=O)(=O)N2CC(=O)N(CCc3ccccc3)C(=O)C2)ccc1F	-	-	-	-	-
N#Cc1nc(-c2cccc3ccccc23)oc1N1CCCCC1	-	-	-	-	.
COC(=O)C1=C(C)NC(=O)/C1=C\c1cc(C)n(-c2c(C)cccc2C)c1C	-	-	-	56	-
CC1=C(C(=O)NC2CCCCC2C)C2(CCC(C)CC2)OC1=O (centres undefined)	-	-	91	-	-
CC(C)CC(NC(=O)C(NC(=O)OC(C)(C)C)C(C)C)C(=O)N1CCCC1C(N)=O (centres undefined)	-	-	-	-	-
Cc1cccc2sc(NC(=O)CSc3nc4ccccc4o3)nc12	-	-	-	-	-
CC(C)CCNC(=O)NC(=O)Cn1cc(C(F)(F)F)ccc1=O	-	-	-	-	-
COc1ccccc1N1CCN(C(=O)c2cc(-c3cccs3)on2)CC1	.	.	.	.	-
O=C(COC(=O)C1(c2ccccc2F)CCCC1)N1CCN(C(=O)c2ccco2)CC1	-	-	-	-	-
c1ccc(-n2ncc3c(NCCCN4CCOCC4)ncnc32)cc1	-	-	-	-	-
CCC(Cc1ccccc1)NC(=O)C1CCC(CNc2c(N3CCCC3)c(=O)c2=O)CC1 (centres undefined)	-	-	-	-	-
Cc1ccc(S(=O)(=O)NCC(=O)OCN2C(=O)c3ccccc3C2=O)cc1	-	-	-	-	.
COc1cccc(C(=O)Nc2ccccc2)c1	-	-	-	-	-
SMILES	CYP2C19 activ	CYP2C9 act	CYP2C19 inh	CYP2C9 inh	Cav32 inh
C/C=C/c1ccc(OCCn2cncn2)c(OC)c1	-	-	65	-	-
CCOc1ccc(C(=O)Nc2nncs2)cc1OCC	-	-	-	-	-
Cc1cc(Nc2ccc(F)c(Cl)c2)n2ncnc2n1	-	-	-	-	-
Nc1nnnn1/N=C/C=C/c1ccccc1	-	-	-	-	-
COc1cc(NC(=S)N2CCN(C(c3ccccc3)c3ccccc3)CC2)cc(OC)c1	-	-	-	-	-
Cc1ccc(S(=O)(=O)N2CCCC2C(=O)N2CCCCCC2)cc1 (centres undefined)	-	2.7	-	-	-
Nc1cc(C(=O)c2ccccc2)ccc1N1CCOCC1	.	.	.	.	-
O=C1CCc2cc(S(=O)(=O)N3CCC(C(=O)NC4CCCCCCC4)CC3)ccc2N1	-	-	-	57	-
CCOC(=O)c1c(C)[nH]c(C)c1C(=O)Cn1nnc(-c2ccccc2C)n1	.	.	.	.	-10.1
CC1(C)Cc2c(C#N)c(SCC(=O)c3ccccc3)nc(N3CCOCC3)c2CO1	-	-	61.8	91.7	.
O=C(NCc1ccco1)c1ccccc1-c1nc(-c2ccccc2)no1	-	-	-	54	-
Cc1cccc(C)c1NC(=O)C(c1ccc(Cl)cc1Cl)N1CCCCC1 (centres undefined)	-	-	-	-	-5
Cn1c(=O)c2c(nc(SCc3cc4c(cc3Cl)OCO4)n2C)n(C)c1=O	-	-	-	-	.
O=C(COc1ccc(Cl)cc1Cl)N(Cc1ccco1)C1CCS(=O)(=O)C1 (centres undefined)	-	-	-	-	-
CC1CCCCN1S(=O)(=O)c1ccc2c(c1)oc(=O)n2CC(=O)O (centres undefined)	-	-	-	-	.
CCOC(=O)c1c(C)[nH]c(C(=O)Cn2nnc(-c3ccccc3Cl)n2)c1C	-	-	-	82.3	-
O=C(NCc1cccs1)C1CCCN(c2ncccn2)C1 (centres undefined)	-	-	52.8	-	-
O=c1c2cc(N3CCOCC3)ccc2[nH]c(=S)n1Cc1ccc(Cl)cc1	-	-	-	57.9	-
O=C(CC1Nc2ccccc2NC1=O)NC1CCCCC1 (centres undefined)	-	2.2	-	-	.
CC1CC(C)CN(C2CCN(Cc3cccnc3)CC2)C1 (centres undefined)	-	-	-	-	-
Cc1ccc(-c2nc3ccccc3[nH]2)cc1NC(=O)c1ccco1	-	-	-	-	-
CCOc1ccc2[nH]c(=O)c(CN(CCOC)C(=O)N3CCOCC3)cc2c1	-	-	-	-	-
COc1ccc(OC2C(=O)N(Cc3ccc(F)cc3)C2c2ccc(OC)c(OC)c2)cc1 (centres undefined)	-	-	72	60	-
O=C(Cn1c(=O)oc2cc(S(=O)(=O)N3CCCCCC3)ccc21)NC1CCCCCCC1	-	-	-	-	-
COc1cccc(NC(=O)CN2C(=O)COc3ccc(Cl)cc32)c1	-	-	92	78	-5.4
SMILES	CYP2C19 activ	CYP2C9 act	CYP2C19 inh	CYP2C9 inh	Cav32 inh
O=c1[nH]c(CN2CCN(Cc3ccc4c(c3)OCO4)CC2)nc2ccccc12	.	.	.	.	-
O=C1CN(c2nc3ccccc3n3cnnc23)CC(=O)N1CCc1ccccc1	-	-	-	62.0	-
Cn1c(NCCc2ccccc2)cc(=O)n(C)c1=O	-	-	-	-	-
COc1ccc(/C=N/NC(=O)c2csc(-n3nc(C)cc3C(F)(F)F)n2)cc1	-	-	-	-	-
S=C(Nc1ccccc1)Nc1ccc(Cl)cc1Cl	-	-	58	-	-
N#CC1(c2ccccc2)CCCN1C(=O)c1ccccc1Br (centres undefined)	-	-	-	-	-
Cc1ccc(OCC(=O)NCc2ccco2)cc1C	-	-	80.3	-	-
C=CCSc1nccc(-c2cc(Cl)sc2Cl)n1	-	-	80.5	71.6	-
Cc1ccc(N(CC(=O)NCCSCc2ccco2)S(=O)(=O)c2ccc(C)cc2)cc1	-	-	71	88	-5.3
CC(=O)Nc1ccc(S(=O)(=O)Nc2nc(CN3CCOCC3)nc3sc4c(c23)CCCC4)cc1	-	-	-	53	-
O=C(Nc1ccc(Cl)cc1)c1ccncc1	-	-	89.5	-	-
Cc1n[nH]c(C)c1N1C(=O)c2cccc3c(Br)ccc(c23)C1=O	.	.	.	.	-
